Measured values taken from PubChem BioAssay (NCI).
About 83,000 compounds went through this panel and 20% of them were active in at least one assay; those are over-represented in the sample as a whole.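 For each line, cells grew in 96-well plates with the test compound present at a single concentration for 48 hours.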 A number with no mark means an inactive call. Calls of active or inactive are those of the source. Rule for the calls: active = growth percent below 10; inactive = the rest.

Legend:
Experiment in all cases: NCI-60 one-dose screen, 48 h (100 = growth as untreated, 0 = no growth, -100 = all killed)
Conditions in all cases: 10 µM
NCI-H23 lung = test system: NCI-H23 lung
NCI-H226 lung = test system: NCI-H226 lung
NCI-H322M lung = test system: NCI-H322M lung
NCI-H460 lung = test system: NCI-H460 lung
HOP-92 NSCLC = test system: HOP-92 NSCLC
NCI-H522 lung = test system: NCI-H522 lung
A549/ATCC NSCLC = test system: A549/ATCC NSCLC
786-0 renal = test system: 786-0 renal
COLO 205 colon = test system: COLO 205 colon
DU-145 prostate = test system: DU-145 prostate
K-562 leukemia = test system: K-562 leukemia
MALME-3M melanoma = test system: MALME-3M melanoma
MDA-MB-231 breast = test system: MDA-MB-231 breast
RXF 393 renal = test system: RXF 393 renal
SF-268 CNS = test system: SF-268 CNS
SF-295 CNS = test system: SF-295 CNS
SF-539 CNS = test system: SF-539 CNS
UACC-257 melanoma = test system: UACC-257 melanoma
M14 melanoma = test system: M14 melanoma

Row | Compound | growth (NCI-H23 lung) | growth (NCI-H226 lung) | growth (NCI-H322M lung) | growth (NCI-H460 lung) | growth (HOP-92 NSCLC) | growth (NCI-H522 lung) | growth (A549/ATCC NSCLC) | growth (786-0 renal) | growth (COLO 205 colon) | growth (DU-145 prostate) [%] | growth (K-562 leukemia) | growth (MALME-3M melanoma) | growth (MDA-MB-231 breast) | growth (RXF 393 renal) | growth (SF-268 CNS) [%] | growth (SF-295 CNS) | growth (SF-539 CNS) | growth (UACC-257 melanoma) | growth (M14 melanoma)
1 | COC[C@@H](CC(C)C)N=C1N/C(=C\c2ccc3ncsc3c2)C(=O)N1C | -17.7% (active) | 11.4% | 9.12% (active) | 21.2% | 19.1% | -29.6% (active) | 15.9% | 14.9% | -28.4% (active) | 20.9 | 17.7% | 7.51% (active) | 0.748% (active) | -19.2% (active) | 19.1 | 23.2% | -15.6% (active) | 6.69% (active) | 38.1%
2 | COc1ccc(-c2nc(-c3ccccc3)c(-c3ccccc3)n2-c2ccc(S(=O)(=O)Nc3ncccn3)cc2)cc1OC | 94.8% | 75.1% | 77.4% | 95.6% | 56.6% | 89% | 87.6% | 64.6% | 133% | 89 | 76.8% | 106% | 62.2% |  | 82.9 | 46.5% | 67.2% | 113% | 93.9%
3 | Cc1ccc(/C=C/C(=O)c2ccc(NC(=O)CSc3nnc(-c4c[nH]c5ccccc45)n3-c3ccccc3)cc2)c(C)c1 | -1.3% (active) | 33.1% | 75.8% | -35.8% (active) | 76.8% | 25% | 54.3% | 65.8% | 70.5% | 41.1 | 35.4% | -71.7% (active) | 21.9% |  | 72.3 | 66.1% | -95.3% (active) | 90.2% | 53.5%
4 | Cc1ccc([N+](=O)[O-])c(C(=O)Nc2ccc(-c3ccc4c(c3)NC(=O)/C4=C\c3ccc[nH]3)cc2)c1 | 21% | 52% | 48.9% | 0.658% (active) | 109% | 39.5% | 47% | 61.6% | 8.99% (active) | 10.5 | 28% | 55.5% | 55.1% | 87.4% | 14.2 | -65.3% (active) | 73.7% | 81.4% | 34.2%
5 | N#Cc1c(NC(=O)c2ccc(C(F)(F)F)cc2C(F)(F)F)sc2c1CCC(=O)C2 | -50% (active) | -7.56% (active) | 12.4% | 12% | -61.5% (active) | -72.5% (active) | 9.8% (active) | 4.38% (active) | -73.3% (active) | 23.9 | 2.16% (active) | -86.8% (active) | -74.4% (active) | -59% (active) | 27.1 | -21.7% (active) | -80.2% (active) | -64.8% (active) | -50.3% (active)
6 | CC(=O)c1cc(C(=O)N2c3ccccc3Sc3ccccc32)n2ccc(C)cc12 | 42% | 40.2% | 72.2% | 12.3% | 38.1% | 49.6% | 56.9% | 44.5% | 67.7% | 56.6 | 18.7% | 53.9% | 46.4% |  | 49.4 | 36.5% | 32.7% | 31.6% | 36.1%
7 | COc1cc2c(c(OC)c1OC)C(=O)CC(c1cccc(NC(=O)c3cccc(N)c3)c1)O2 (stereo not drawn) | 91.1% | 86.7% | 91% | 79.2% | 74% | 61% | 85.3% | 91.9% | 102% | 83 | 47.5% | 78.8% | 68.3% | 100% | 81.7 | 92.8% | 95.3% | 93.4% | 96.5%
8 | CCCCOc1ccc(Nc2nc3ccccc3nc2Nc2ccc(OCCCC)cc2)cc1 | 82.6% | 96.6% | 106% | 60.1% | 97.4% | 88.5% | 89.4% | 72.1% | 116% | 87.9 | 77.3% | 106% | 109% |  | 82 | 87.5% | 106% | 97.3% | 88.5%
